Compound activity deposited in PubChem BioAssay by Broad Institute.
These entries were drawn from the full list.
aSyn UTR act – Activators working through SNCA 5'UTR binding (MLPCN); alpha-synuclein 5'UTR reporter, activators screen; activity score, % (tested at 7.5 µM), hits read low; 300,000 tested, 7.1% active; AID 1814; in the data active means activity score below about -60%
Each line names hits and unclear results; the compound was inactive in the other large screens.

O=c1cc(-c2ccccc2)nc2cc(-c3ccc(Br)cc3)[nH]n12	aSyn UTR act -94.2
COc1ccccc1/C=N\N=C(\N)c1ccccn1	aSyn UTR act -175.4
Cc1cc(C(=O)CSc2ccccc2)cc(C)c1O	aSyn UTR act -160
CN(N=Nc1ccc([N+](=O)[O-])cc1)c1ccccc1	aSyn UTR act -112
N/C(=N\OC(=O)c1cc(Cl)ccc1Cl)c1cccnc1	aSyn UTR act -130.7
C(=N\Nc1nccc(-c2cccnc2)n1)/c1ccccc1	aSyn UTR act -108
N#Cc1c(/N=C/N2CCOCC2)sc2c1CCCCC2	aSyn UTR act -122
COC(=O)c1ccc(NC(=O)c2ccc(OC(C)=O)c(OC)c2)cc1	aSyn UTR act -148.3
Cc1cc(NC(=O)c2cc(-c3ccco3)on2)nn1Cc1ccc(Cl)cc1	aSyn UTR act -71
Cc1ccc(Nc2ncnc3c2oc2ccccc23)cc1	aSyn UTR act -114
COC(=O)C1C(=O)C(C(=O)/C=C/c2ccccc2)C(=O)CC1(C)C (stereo not drawn)	aSyn UTR act -133.9
NNc1nc2c(-c3cccc(C(F)(F)F)c3)nnn2c2ccccc12	aSyn UTR act -70.9
CCCCNC(=O)Nc1ccc(C2SCCS2)cc1	aSyn UTR act -91.5
N#C/C(=N\Nc1ccc(Cl)cc1)C(=N)N1CCCCC1	aSyn UTR act -101
CSc1ccc(C2NN=C(c3ccccc3)S2)cc1 (stereo not drawn)	none
O=C(c1cc2ccccc2oc1=O)N(c1ccc(Cl)cc1)C1C=CS(=O)(=O)C1 (stereo not drawn)	aSyn UTR act -155
CC(=O)Nc1ccc(Nc2nc(C)c([N+](=O)[O-])c(Nc3ccccc3)n2)cc1	none
Clc1ccc(Nc2ccc(NCc3ccccc3)nn2)cc1	aSyn UTR act -72
Fc1cccc2sc(N3CCCCC3)nc12	aSyn UTR act -116.0
COc1ccccc1Cn1c(/C=C/c2ccccc2)nc2ccccc21	aSyn UTR act -110.8
CNC(=O)/C(C#N)=C/c1ccc(-c2ccc(OC)cc2[N+](=O)[O-])o1	aSyn UTR act -76.1
O=C(Nc1ccc(Cl)c([N+](=O)[O-])c1)c1ccco1	aSyn UTR act -67
Cc1cccc(N=Nc2c(O)[nH]c3ccc(Br)cc23)c1	aSyn UTR act -72
CC(=O)Nc1nc(CCC(C)C)cc2c1c(=O)oc1ccccc12	none
Cc1c(Cl)c([N+](=O)[O-])nn1CCCC(=O)NCCc1ccccc1	aSyn UTR act -64
NNC(=O)c1ccc2nc(-c3ccc(Br)cc3)cn2c1	aSyn UTR act -154
COc1cc2c(cc1NC(=O)c1ccncc1)oc1ccccc12	aSyn UTR act -131.9
Cc1cccc(C(=O)Nc2cccc(OC(=O)c3cccc(C)c3)c2)c1	aSyn UTR act -115
Cc1ccc(Nc2nc(COC(=O)C3CC3)cs2)cc1	aSyn UTR act -105
CN(C)CCCNS(=O)(=O)c1ccc(N2CCC(c3ccc(Cl)cc3)=N2)cc1	aSyn UTR act -138.6
O=C(CCC1CCCC1)Nc1ccc(C(=O)NCc2cccnc2)cc1	none
Cc1occc1C(=O)O/N=C(\N)c1ccc(Cl)cc1	aSyn UTR act -71
O=C(Nc1cccnc1)c1cc2cc(Br)ccc2o1	aSyn UTR act -116.4
CSc1ccccc1NC(=O)c1cnc2scc(C)n2c1=O	aSyn UTR act -108
CC1CCCCN1C(=O)CSc1nnc(-c2cccs2)o1 (stereo not drawn)	aSyn UTR act -108
Cc1nc2cc(NC(=O)c3ccc([N+](=O)[O-])s3)ccc2s1	none
CCOC(=O)C(Nc1ccc2ccccc2c1)C(=O)OCC	aSyn UTR act -138.1
Cc1ccc(-c2cc(=O)c3cc(Cl)ccc3[nH]2)cc1	aSyn UTR act -92.3
CCCCNC(=O)C1CC(c2cccc([N+](=O)[O-])c2)=NO1 (stereo not drawn)	aSyn UTR act -170.8
Cc1ccc(Nc2ccc(NCc3ccccc3)nn2)cc1C	aSyn UTR act -87
CCC(=O)C1CCCN(C(=O)CCc2nnc(C3(c4ccc(Cl)cc4)CCC3)o2)C1 (stereo not drawn)	aSyn UTR act -62.1
CCOc1ccc(NC(=O)CN(C)c2ccc(S(=O)(=O)N(C(C)C)C(C)C)cn2)cc1OCC	none
Cc1nn(-c2ccccc2)c(Cl)c1/C=N/NC(=O)c1[nH]ncc1Br	aSyn UTR act -66.8
COc1ccc(NC(=O)c2ccc([N+](=O)[O-])s2)c([N+](=O)[O-])c1	aSyn UTR act -92
CN(Cc1ccsc1)C(=O)Cn1cc(Br)ccc1=O	aSyn UTR act -97.4
CC1CCc2c(sc3ncnc(NS(=O)(=O)c4cccs4)c23)C1 (stereo not drawn)	aSyn UTR act -101
CC(/C=N/NC(=O)c1ccc(Cn2cc([N+](=O)[O-])cn2)o1)=C\c1ccccc1	aSyn UTR act -75.0
N/C(=N\OC(=O)Cc1cccs1)c1ccc(Br)cc1	aSyn UTR act -106
COc1ccc(OS(=O)(=O)Cc2ccccc2)cc1	aSyn UTR act -103
N/C(=N\OC(=O)c1ccc2c(c1)OCO2)c1ccncc1	aSyn UTR act -102
O=c1c(O)c(-c2ccc(O)c(O)c2)oc2cc(O)cc(O)c12	aSyn UTR act -108.6
COc1ccc(C(=O)Cn2cnc3ccccc3c2=O)cc1	aSyn UTR act -146
O=C(N/N=C/c1cc(Br)ccc1O)C(=O)Nc1ccccc1OC(F)(F)C(F)F	none
Cc1c(/C(O)=C2\C(=O)C(=O)N(CCN(C)C)C2c2ccco2)cnn1-c1ccccc1 (stereo not drawn)	aSyn UTR act -78
COCC(C)NC(=O)c1cc(-c2cccc(OC)c2)on1 (stereo not drawn)	aSyn UTR act -133
COc1ccc2c(c1)O/C(=C\c1ccco1)C2=O	aSyn UTR act -119.5
Cc1c(NC(=O)c2ccc([N+](=O)[O-])o2)cccc1-c1nc2ncccc2o1	aSyn UTR act -228.1
CC(=O)c1c(C)nc(Nc2nc3ccccc3s2)nc1C	aSyn UTR act -83
Clc1ccc(Nc2nc3cccnc3s2)cc1	aSyn UTR act -144
O=C(N/N=C\c1c(O)ccc2ccccc12)c1cncc(Br)c1	none
CCc1cc(C(=O)NNC(=S)Nc2ccccc2C)cs1	aSyn UTR act -147.4
Cc1ccc(NC(=O)CSc2nccn2Cc2ccco2)cc1	aSyn UTR act -85
CCSc1nnc(NC(=O)C(C)(C)C)s1	aSyn UTR act -107
O=C(N/N=C/c1ccc2c(c1)OCO2)C1CC1	aSyn UTR act -66.7
CC(=O)c1coc2c1cc(O)c1ccccc12	aSyn UTR act -83
CNc1nnc(CSc2nc3ccccc3s2)s1	aSyn UTR act -88
CCOc1ccc(NC(=O)CCC(=O)NNC(=O)COc2ccc(C)cc2Br)cc1	aSyn UTR act -77
CCc1ccc(C(=O)Nc2ccc3nc(C)ccc3c2)cc1	aSyn UTR act -177.5
O=C(O)c1ccc(N/N=C/c2ccc(C(F)(F)F)cc2)cc1	none
COC(=O)c1ccc(NC(=O)Nc2cccc(F)c2)cc1	aSyn UTR act -206
COc1cccc(CNc2cc(C)ccn2)c1O	aSyn UTR act -94.0
COc1ccc(C(=O)Nc2ccc3cn[nH]c3c2)c(OC)c1	aSyn UTR act -98.6
Cc1cc2nc3c(nc2cc1C)CCCC3	aSyn UTR act -177.5
O=C(Cc1ccccc1)NCc1ccc2c(c1)OCO2	aSyn UTR act -99
Cc1cccc(-c2nc(=S)c3c(o2)CCCC3)c1	aSyn UTR act -132.6
